According to PubChem BioAssay AID686979 (National Center for Advancing Translational Sciences (NCATS), 2013):
The whole screen tested about 420,000 compounds, of which about 50,000 (12%) were called active. About 26% were inconclusive and are not listed. The full list was thinned out, with actives kept by preference. A number with no mark means an inactive call. The call rests on the fitted dose curve; in most records, active means well fitted inhibition curve with a large enough effect; inconclusive means small, poorly fitted or top-dose-only effect; inactive means flat fitted curve, though single readings scatter.

test: qHTS for Inhibitors of human tyrosyl-DNA phosphodiesterase 1 (TDP1): qHTS in cells in presence of CPT; conditions: chicken DT40 Tdp1-/-;hTDP1 cells + 20 nM CPT, ATP luminescence, 48 h; series mostly up to 46.2 µM; activity change, negative = growth inhibition: at the top concentration; further: nearly all actives have a fitted effect of over 55% in size
Description: Human tyrosyl-DNA phosphodiesterase 1 (TDP1) is a novel repair gene, and we propose to use it as a new target for anticancer drug development. TDP1 is not an essential protein, but under treatment with topoisomerase I poison (camptothecin: CPT), TDP1 works as a critical factor for cell survival. To directly identify novel TDP1 inhibitors active in a cellular environment, we have knocked-out the Tdp1 gene in chicken DT40 cells (Tdp1-/-) and generated a complemented counterpart cells that contains a stable transfection of the human TDP1 gene (Tdp1-/-;hTDP1 cells). For the primary screen, Tdp1-/-;hTDP1 cells will be exposed to small molecules in the presence or absence of CPT, and their growth kinetics will be evaluated after 48 hours by measuring ATP activity. […] The hit compounds will then be evaluated in the presence or absence of CPT using Tdp1-/- cells. […] In tertiary assays, biochemical gel-based assays will be used to assess whether the hit compounds specifically target TDP1. To this end, we have screened this cell line against the MLSMR in two primary screens. In one screen we add CPT and in the other we screen in the absence of CPT; this AID represents the screen where CPT was present. NIH Chemical Genomics Center [NCGC] NIH Molecular Libraries Probe Centers Network [MLPCN] MLPCN Grant: MH095538 Assay Submitter (PI): Yves Pommier, NCI
DT40-hTDP1 cells with 20 nM Camptothecin (add 20 microL of 1 mM CPT stock in 1 L of cell culture medium) were dispensed at 400 cells/5microL/well in tissue culture treated 1536-well white wall/solid bottom assay plates (Greiner Bio-One North America, NC, U.S.A.) using a Multidrop Combi 8 channel dispenser (Thermo Fisher, Waltham, MA, USA). 23 nL compounds and controls were transferred using the pin tool (Kalypsys, San Diego, CA, USA) to the assay plates. The assay plates were then incubated at 37 masculineC for a minimum 48 hr. Three microL of Cell Titer Glo solution was added to the plates and incubated at RT in dark for 30 min. Luminescence was read using ViewLux (Perkin Elmer) with 1 sec exposure slow speed, high gain and 2x binning.
On the % scale 0 is the no-effect control and ±100 the full control effect; potency means the concentration at half of the fitted maximal effect.

SMILES | activity change, negative = growth inhibition [%] | Potency
Cc1ccc(-c2ccc(/C=N/NC(=O)CN3CCOCC3)o2)cc1[N+](=O)[O-] | – | 23.1 µM (active)
CC(C)c1ccc(OCC(O)Cn2cnc3ccccc32)cc1 (stereo not given) | – | 18.4 µM (active)
COc1cc(/C=C2/C(=O)NN(c3cccc(Cl)c3)C2=O)cc(Br)c1O | -0.608 | –
COC(=O)c1cn(-c2ccccc2)nc1-c1cccnc1 | -18.1 | –
Cc1ccc(NC(=O)c2cnc(SCC(=O)NCC3CCCO3)n(C)c2=O)cc1 (stereo not given) | – | 11.6 µM (active)
CCOC(=O)N1CCN(C(c2cccnc2)c2ccc3cccnc3c2O)CC1 (stereo not given) | – | 3.66 µM (active)
COc1cc(OC)c(NC(=O)c2nc(-c3ccncc3)no2)cc1Cl | -17.3 | –
COc1ccccc1C(=O)COC(=O)COc1ccc(C#N)cc1 | 5.69 | –
COc1cc(-c2nnc(NC(=O)CS(=O)(=O)c3ccc(Cl)cc3)o2)cc(OC)c1OC | -1.16 | –
O=C(c1cc(COc2c(F)cccc2F)on1)N1CCSCC1 | -14.8 | –
O=C(O)CC/C(=N\NC(=O)c1ccc(F)cc1)c1ccc(Br)cc1 | 4.87 | –
O=C(Nc1cccc(C(F)(F)F)c1)c1cc(Br)cc(Br)c1O | – | 11.9 µM (active)
CC1CCCN(c2cc3c(cc2F)c(=O)c(S(=O)(=O)c2cccc(Cl)c2)cn3Cc2ccccc2)C1 (stereo not given) | 0.498 | –
O=C(Oc1ccc(C(=S)N2CCOCC2)cc1)c1ccc(F)cc1 | -2.14 | –
CC(C)(C)Nc1nc(-c2ccccn2)nc2ccccc12 | – | 4.61 µM (active)
COc1ccccc1Cn1c(=S)[nH]c2cc(C(=O)N3CCN(C)CC3)ccc2c1=O | -23.2 | –
Cc1c(C)c2ccc(OCC(=O)N3CCC(C(=O)O)CC3)c(C)c2oc1=O | 17.1 | –
COC(=O)CSc1snnc1-c1ccc(Cl)c(Cl)c1 | 4.95 | –
COc1cccc2cc(C(=O)N3CCN(C(=O)c4ccccc4)CC3)c(=O)oc12 | -16.3 | –
Cc1cc(C)c(NC(=O)c2cc3sc(Cl)cc3n2C)c(C)c1 | -28.3 | –
Cc1nc(N2CCN(c3ccccn3)CC2)c2c(C)c(C(=O)Nc3ccc(F)c(Cl)c3)sc2n1 | – | 16.4 µM (active)
CCn1c(C(C)NC(=O)c2ccc(C)cc2)n[nH]c1=S (stereo not given) | -6.68 | –

SMILES | activity change, negative = growth inhibition [%] | Potency
CN(C)C(CNC(=O)Cc1ccc([N+](=O)[O-])cc1)c1ccccc1 (stereo not given) | -2.26 | –
CCCC(C)C(=O)OCC(=O)Nc1c(Br)cc(C)cc1Br (stereo not given) | 3.63 | –
COc1ccc(CNC(=O)CN(C(=O)c2csnn2)c2cnc3ccccc3c2)cc1 | -24 | –
Cc1ccc(CNC(=O)[C@@H](NC(=O)Cc2ccccc2)C(C)C)cc1 | -11.3 | –
Cc1cccn2c(=O)c3cc(C(=O)NC4CCCCC4)sc3nc12 | -26.2 | –
Cc1ccc(-c2ccc(CN3C(C(C)C)C(=O)N(Cc4cn(CCC5OCCO5)nn4)CCS3(=O)=O)cc2)cc1 (stereo not given) | – | 16.4 µM (active)
CC(C)Oc1ccc(Cc2n[nH]c(=S)n2Cc2ccccc2)cc1Cl | -11.9 | –
COc1ccc(N2CCN(C(C)=C3C(=O)c4ccccc4C3=O)CC2)cc1 | -17.9 | –
COc1ccc(CN(CC(=O)NC2CCCC2)C(=O)CCC(=O)Nc2cc(C)on2)cc1 | -25.2 | –
O=S1(=O)CCO[C@H]2Cc3ccccc3[C@H]2N1Cc1ccccc1 | -13.6 | –
Nc1ncnc2nnsc12 | -10.5 | –
O=C(Nc1cccc(S(=O)(=O)Nc2ccc(Cl)cc2)c1)c1ccc2c(c1)OCCO2 | – | 13 µM (active)
O=c1cc(Cl)c2ccccc2n1-c1ccccc1 | 22 | –
Cc1cc(SCc2c(F)cccc2Cl)nc(=O)[nH]1 | 0.592 | –
Cc1cccc(N2CCN(S(=O)(=O)c3ccc(-c4cc(C)no4)s3)CC2C)c1 (stereo not given) | 5.36 | –
Cc1ccc(S(=O)(=O)NC(=O)Nc2nc(-c3ccc(F)c(F)c3)cs2)cc1 | 4.32 | –
COc1ccc(NC(=O)C(=O)NCc2ccco2)cc1 | -4.67 | –
O=S(=O)(NCC(c1ccco1)N1CCOCC1)c1cc(F)ccc1F (stereo not given) | -29 | –
COc1ccc2c(c1OC)C(=O)N(c1ccc(O)cc1)C2 | -0.711 | –
NS(=O)(=O)c1cc(C(=O)OCC(=O)NNC(=O)c2ccccc2)ccc1Cl | 4.84 | –
CC(C)Nc1nnc(SCC(=O)c2c[nH]c3ccccc23)s1 | -18.8 | –
C=CC[C@@H](CC(=O)N[C@H](CO)Cc1ccccc1)C(=O)N[C@H](C)COC(=O)[C@@H](CC=C)Cc1ccc(F)cc1 | – | 20.6 µM (active)

SMILES | activity change, negative = growth inhibition [%] | Potency
CCOC(=O)C1CCN(S(=O)(=O)c2cc(F)ccc2OC)CC1 | -16.9 | –
CN1CCN(CC#CCC2(O)c3ccccc3-c3ccccc32)CC1 | -12.5 | –
COc1ccc(NC(=O)CCCN2C(=O)CCn3nc(-c4cn(C)c5ccccc45)cc32)cc1OC | – | 18.4 µM (active)
COc1ccccc1CSc1nc2ccccc2[nH]1 | -20.9 | –
CCCCC(=O)N/N=C(\C)CC(=O)Nc1cc(Cl)ccc1OC | -9.87 | –
CC(=O)Oc1cc2c(C(=O)NCCN3CCOCC3)c(C)oc2c2ccccc12 | – | 18.4 µM (active)
Cc1cccc(-n2c(SCC(N)=O)nc3c(c2=O)C2(CCCCC2)Cc2ccccc2-3)c1 | -25.7 | –
CC(C)c1cc(C(=O)N/N=C/C(Br)=C/c2ccccc2)n[nH]1 | – | 2.31 µM (active)
CCOP(=O)(OCC)C(Nc1ccc([N+](=O)[O-])cc1)c1ccc(Cl)cc1 (stereo not given) | -22 | –
COc1ccccc1N1CCN(C(CNC(=O)C(=O)NCc2ccc(C)cc2)c2cccnc2)CC1 (stereo not given) | – | 4.61 µM (active)
CN1CCN(CCNC(=O)Nc2ccccc2[N+](=O)[O-])CC1 | 1.85 | –
CCCCC(=O)OC1=CN(Cc2ccccc2)S(=O)(=O)c2ccccc21 | 12.4 | –
C[n+]1ccc(C(=O)NCc2ccccc2)cc1 | 2.67 | –
Cc1ccc(NC(=O)CN2CCC(C(N)=O)CC2)cc1[N+](=O)[O-] | -17.2 | –
CCCC[C@@H]1CN=C(N)N1CCc1cc(C(F)(F)F)cc(C(F)(F)F)c1 | – | 3.66 µM (active)
O=C(CCCOc1ccc(Cl)cc1Cl)NNC(=O)C1CCC1 | -2.64 | –
S=C(Nc1ccc(Br)cc1Cl)N1CCC2(CC1)OCCO2 | -0.753 | –
O=C(COC(=O)c1c(Cl)cccc1Cl)Nc1cccc(S(=O)(=O)NC2=NCCCCC2)c1 | -27.6 | –
CCCCc1nc(NCCN)c(C#N)c2c1CSC(C)(C)C2 | – | 20.6 µM (active)
O=C(NCCc1ccccc1)c1c[nH]c2ccc(F)cc2c1=O | 9.16 | –
C/C(=N\NC(=O)c1cccnc1)c1ccc(-n2ccnc2)cc1 | 6.18 | –
